# Experimental data from PubChem BioAssay (Tox21).
# Results filed as inconclusive are left out. Entries that show only a call come without a potency. Activity calls are given as the source filed them. Unless noted, calls come from the whole dose curve.
# Tests used:
# [1] = molecular target: Gonadotropin-releasing hormone receptor (Homo sapiens) (UniProt P30968); experiment: Human gonadotropin-releasing hormone receptor (GnRHR) small molecule agonists, calcium flux assay in GnRHR-HEK293 cells (AID 1920063); note: nearly all actives have a fitted effect of over 35% in size
# Chain of Gonadotropin-releasing hormone receptor (Homo sapiens) (P30968 whole entry, looked up): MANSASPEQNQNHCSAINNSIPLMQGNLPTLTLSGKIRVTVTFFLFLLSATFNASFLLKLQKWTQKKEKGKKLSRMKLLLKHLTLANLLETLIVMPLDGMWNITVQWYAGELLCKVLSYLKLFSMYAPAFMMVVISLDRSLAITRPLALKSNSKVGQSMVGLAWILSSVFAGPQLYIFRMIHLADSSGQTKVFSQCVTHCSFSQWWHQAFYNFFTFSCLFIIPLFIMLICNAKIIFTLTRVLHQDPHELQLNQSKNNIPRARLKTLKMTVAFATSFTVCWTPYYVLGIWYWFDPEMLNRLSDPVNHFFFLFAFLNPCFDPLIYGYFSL
# In short: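 Tox21-format agonist screen using human GnRHR-expressing HEK293 cells and a fluorescent calcium dye; kinetic 3-min fluorescence reading after compound addition, 15-point concentration series run in triplicate.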
# [2] = molecular target: KiSS-1 receptor (Homo sapiens) (UniProt Q969F8); experiment: Human kisspeptin (KISS1R) small molecule agonists, calcium flux assay in KISS1R-HEK293 cells (AID 1920064; active = well fitted curve in the direction sought with a large enough effect in the repeat runs; an effect the other way counts as inactive or inconclusive)
# Chain of KiSS-1 receptor (Homo sapiens) (Q969F8 whole entry, looked up): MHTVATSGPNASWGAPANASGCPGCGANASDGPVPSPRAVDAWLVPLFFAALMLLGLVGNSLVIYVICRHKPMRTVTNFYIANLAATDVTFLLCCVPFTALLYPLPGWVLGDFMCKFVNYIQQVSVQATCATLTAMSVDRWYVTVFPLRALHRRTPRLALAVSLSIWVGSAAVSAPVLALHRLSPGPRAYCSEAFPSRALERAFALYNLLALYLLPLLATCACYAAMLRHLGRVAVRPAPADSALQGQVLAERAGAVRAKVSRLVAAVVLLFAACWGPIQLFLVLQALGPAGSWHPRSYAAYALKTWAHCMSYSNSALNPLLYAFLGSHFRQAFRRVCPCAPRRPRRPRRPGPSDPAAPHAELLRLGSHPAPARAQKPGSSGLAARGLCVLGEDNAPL
# In short: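 Intracellular calcium mobilization in KISS1R-HEK293 cells was recorded by fluorescence (Ex/Em 480/540) for 3 min following compound addition to cells pre-loaded 1 h with calcium dye.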
# [3] = G protein-coupled receptor (GPCR) small molecule agonists, calcium flux assay: HEK293 wild type cell line counter screen (AID 1920065)
# In short: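 In this agonist-mode screen, ATP is the positive control and DMSO the vehicle. Cells grow 18 h before a 1 h dye incubation at 37 C; signal is taken at Ex/Em 480/540 over 3 min.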
# [4] = p53 small molecule agonists, cell-based qHTS assay with human liver microsomes (AID 1963577)
# In short: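 p53RE-bla reporter cells were pre-incubated 5 h at 37 C, then treated with compounds plus human liver microsomes (0.5 mg/mL final) and NADPH (0.5 mg/mL final) for 16 h at 37 C. Beta-lactamase activity was read by LiveBLAzer fluorescence after 2 h at room temperature.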
# [5] = p53 small molecule agonists, cell-based qHTS assay with rat liver microsomes (AID 1963578)
# In short: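 p53RE-bla cells were exposed to compounds together with rat liver microsomes (0.5 mg/mL final) and NADPH (0.5 mg/mL final) for 16 h at 37 C, then read by LiveBLAzer beta-lactamase fluorescence after 2 h at room temperature.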
# [6] = p53 small molecule agonists, cell-based qHTS assay with human liver microsomes: qHTS cell viability counter screen (AID 1963579); note: nearly all actives have a fitted effect of over 45% in size
# In short: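 p53RE-bla cells (4,000/well) were pre-incubated 5 h at 37 C, then given compounds in DMSO plus human liver microsomes (0.5 mg/mL final) and NADPH (0.5 mg/mL final) for 16 h at 37 C. Viability was read by CellTiter-Glo luminescence.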
# [7] = p53 small molecule agonists, cell-based qHTS assay with rat liver microsomes: qHTS cell viability counter screen (AID 1963580); note: nearly all actives have a fitted effect of over 45% in size
# In short: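 In HCT-116 cells carrying a p53 response element-bla reporter, compounds were metabolically activated in situ by rat liver microsomes with NADPH over 16 h. Cell ATP content then served as the cytotoxicity measure.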
# [8] = p53 small molecule agonists, cell-based qHTS assay: qHTS cell viability counter screen (AID 1963581); note: nearly all actives have a fitted effect of over 45% in size
# In short: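 Compounds are pinned onto HCT-116 p53RE-bla cells and left 16 h at 37 C. Following the reporter FRET read, ATP is quantified by CellTiter-Glo luminescence after 30 min at room temperature.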
# [9] = p53 small molecule agonists, cell-based qHTS assay (AID 1963582; active = well fitted activation curve with a large enough effect in the signal ratio in the repeat runs, not every such curve was filed as active; the % refers to the signal ratio)
# In short: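 Agonist activity was scored from beta-lactamase FRET fluorescence in p53RE-bla cells treated 16 h at 37 C with compounds in DMSO, substrate incubation being 2 h at room temperature.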
# [10] = molecular target: 5-hydroxytryptamine receptor 2A (Homo sapiens) (UniProt P28223); experiment: 5-hydroxytryptamine receptor 2A (HTR2A) small molecule antagonists, cell-based qHTS assay (AID 1963586); note: nearly all actives have a fitted effect of over 45% in size; note: potency is the fitted concentration of half-maximal effect
# Chain of 5-hydroxytryptamine receptor 2A (Homo sapiens) (P28223 whole entry, looked up): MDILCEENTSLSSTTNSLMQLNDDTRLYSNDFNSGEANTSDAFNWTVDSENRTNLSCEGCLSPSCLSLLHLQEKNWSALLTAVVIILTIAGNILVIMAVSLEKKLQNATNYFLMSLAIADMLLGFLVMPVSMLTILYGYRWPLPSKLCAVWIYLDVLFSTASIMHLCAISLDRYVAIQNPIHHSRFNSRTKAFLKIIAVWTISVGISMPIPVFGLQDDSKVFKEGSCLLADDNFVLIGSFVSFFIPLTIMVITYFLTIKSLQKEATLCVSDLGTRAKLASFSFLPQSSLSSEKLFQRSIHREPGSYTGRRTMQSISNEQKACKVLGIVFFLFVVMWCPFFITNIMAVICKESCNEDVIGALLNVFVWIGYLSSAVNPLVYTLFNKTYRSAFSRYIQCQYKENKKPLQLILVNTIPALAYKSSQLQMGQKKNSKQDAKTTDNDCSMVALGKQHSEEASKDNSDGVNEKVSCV
# In short: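 Antagonist-mode intracellular calcium assay: DOI (4 nM) added after 5 min compound pre-incubation at room temperature to dye-loaded HTR2A-CHO cells. Fluorescence followed for 3 min, sampled every second.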
# [11] = molecular target: 5-hydroxytryptamine receptor 2A (Homo sapiens) (UniProt P28223); experiment: 5-hydroxytryptamine receptor 2A (HTR2A) small molecule agonists, cell-based qHTS assay (AID 1963587); note: nearly all actives have a fitted effect of over 30% in size; note: potency is the fitted concentration of half-maximal effect
# In short: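 HTR2A-CHO cells, plated 18 h at 37 C/5% CO2, dye-loaded 1 h at 37 C; compounds in DMSO added by pin tool (agonist mode). Intracellular calcium flux read as kinetic fluorescence on FDSS over 2 min at 1 s intervals.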
# [12] = molecular target: Muscarinic acetylcholine receptor M1 (Homo sapiens) (UniProt P11229); experiment: Cholinergic receptor muscarinic 1 (CHRM1) small molecule antagonists, cell-based qHTS assay (AID 1963588); note: nearly all actives have a fitted effect of over 40% in size
# Chain of Muscarinic acetylcholine receptor M1 (Homo sapiens) (P11229 whole entry, looked up): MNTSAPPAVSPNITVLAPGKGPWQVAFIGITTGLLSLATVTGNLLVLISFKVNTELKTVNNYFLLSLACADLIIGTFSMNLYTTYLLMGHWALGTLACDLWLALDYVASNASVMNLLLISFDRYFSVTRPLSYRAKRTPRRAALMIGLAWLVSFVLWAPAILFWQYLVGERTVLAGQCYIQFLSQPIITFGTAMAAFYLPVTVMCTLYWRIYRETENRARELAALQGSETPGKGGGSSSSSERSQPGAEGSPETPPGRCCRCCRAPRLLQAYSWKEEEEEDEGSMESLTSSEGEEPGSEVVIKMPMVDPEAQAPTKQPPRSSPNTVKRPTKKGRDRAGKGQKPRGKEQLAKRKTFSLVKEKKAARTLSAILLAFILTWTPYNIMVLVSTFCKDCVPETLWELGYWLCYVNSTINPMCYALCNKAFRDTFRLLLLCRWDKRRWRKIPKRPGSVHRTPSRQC
# In short: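 CHRM1-CHO calcium-flux assay, antagonist mode. Cells were seeded 18 h, dye-loaded 1 h at 37 C and given compound for 5 min at RT, then acetylcholine was added at 50nM. FDSS fluorescence was read 3 min; 15 concentrations, three runs.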
# [13] = molecular target: Muscarinic acetylcholine receptor M1 (Homo sapiens) (UniProt P11229); experiment: Cholinergic receptor muscarinic 1 (CHRM1) small molecule agonists, cell-based qHTS assay (AID 1963589); note: nearly all actives have a fitted effect of over 35% in size
# In short: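 Stable CHRM1-CHO cells (human receptor) were incubated 18 h, dye-loaded for 1 h at 37 C and exposed to test compounds for agonist activity, with calcium-dependent fluorescence followed kinetically.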
# [14] = cAMP Responsive Elements (CRE) small molecule agonists, cell-based qHTS assay (AID 1963590)
# In short: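 FRET-based beta-lactamase readout (LiveBLAzer B/G, 2 h RT) quantified CRE activation in HEK 293T CRE-bla cells after 3 h treatment with DMSO-dissolved compounds.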
# [15] = cAMP Responsive Elements (CRE) small molecule antagonists, cell-based qHTS assay (AID 1963591; active = well fitted inhibition curve with a large enough effect in the signal ratio in the repeat runs, not every such curve was filed as active; the % refers to the signal ratio)
# In short: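 qHTS in CRE-bla HEK 293T cells: compound in DMSO, then 0.25 uM NKH477 (final), 3 h at 37 °C/5% CO2; beta-lactamase FRET read-out after 2 h substrate incubation.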
# [16] = molecular target: Beta-2 adrenergic receptor (Homo sapiens) (UniProt P07550); experiment: Adrenergic beta2 receptor (ADRB2) small molecule antagonists, cell-based qHTS assay (AID 1963592); note: series mostly up to about 92 µM; nearly all actives have a fitted effect of over 50% in size
# Chain of Beta-2 adrenergic receptor (Homo sapiens) (P07550 whole entry, looked up): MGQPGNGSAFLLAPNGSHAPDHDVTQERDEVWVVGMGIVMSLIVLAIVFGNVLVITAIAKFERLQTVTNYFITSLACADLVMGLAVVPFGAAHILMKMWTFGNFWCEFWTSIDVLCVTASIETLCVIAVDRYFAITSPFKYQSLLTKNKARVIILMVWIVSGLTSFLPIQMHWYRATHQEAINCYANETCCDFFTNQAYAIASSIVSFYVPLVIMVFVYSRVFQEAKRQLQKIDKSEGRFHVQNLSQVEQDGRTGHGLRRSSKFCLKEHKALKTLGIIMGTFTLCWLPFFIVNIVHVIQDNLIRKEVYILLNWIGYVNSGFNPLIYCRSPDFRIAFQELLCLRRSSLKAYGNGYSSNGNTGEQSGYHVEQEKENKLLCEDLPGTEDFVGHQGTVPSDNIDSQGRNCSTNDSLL
# In short: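 Cells (CHO, stable ADRB2 overexpression) incubated 18-20hr at 37C; compounds added from DMSO; agonist mix (1nM isoproterenol, 100uM IBMX, 25uM Ro-20-1724) added; 0.5hr RT; d2-cAMP and anti-cAMP-cryptate added; 1hr RT; 665/615 nm read.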
# [17] = molecular target: Beta-2 adrenergic receptor (Homo sapiens) (UniProt P07550); experiment: Adrenergic beta2 receptor (ADRB2) small molecule agonists, cell-based qHTS assay (AID 1963593);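 note: CHO cells stably overexpressing human ADRB2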
# In short: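 CHO cells stably over-expressing ADRB2 were plated overnight at 37C, then dosed with compounds plus a stimulation mix containing 100uM IBMX and 25uM Ro-20-1724 for 0.5hr at room temperature. cAMP was measured by HTRF competition, 1hr.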
# [18] = molecular target: D(2) dopamine receptor (Homo sapiens) (UniProt P14416); experiment: Dopamine D2 receptor (DRD2) small molecule agonists, cell-based qHTS assay (AID 1963594); note: nearly all actives have a fitted effect of over 35% in size
# Chain of D(2) dopamine receptor (Homo sapiens) (P14416 whole entry, looked up): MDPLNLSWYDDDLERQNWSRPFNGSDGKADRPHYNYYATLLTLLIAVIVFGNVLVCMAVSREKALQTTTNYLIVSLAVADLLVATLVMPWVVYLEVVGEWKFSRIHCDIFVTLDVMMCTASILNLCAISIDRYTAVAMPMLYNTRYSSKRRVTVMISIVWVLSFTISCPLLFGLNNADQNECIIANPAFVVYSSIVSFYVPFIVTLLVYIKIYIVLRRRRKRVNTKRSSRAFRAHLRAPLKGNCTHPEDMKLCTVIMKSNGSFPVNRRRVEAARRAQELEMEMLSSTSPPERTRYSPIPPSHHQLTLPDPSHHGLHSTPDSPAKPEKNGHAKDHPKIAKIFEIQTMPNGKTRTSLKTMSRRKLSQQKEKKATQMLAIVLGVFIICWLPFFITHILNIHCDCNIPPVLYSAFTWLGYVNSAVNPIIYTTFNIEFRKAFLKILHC
# In short: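 HEK293 cells stably expressing DRD2 were cultured 24 h at 37 C, then given Ro20-1724 (0.1 mM final) and compounds for 10 min at room temperature. NKH477 (200nM) was then added for 30 min. cAMP was read by HTRF.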
# [19] = molecular target: D(2) dopamine receptor (Homo sapiens) (UniProt P14416); experiment: Dopamine D2 receptor (DRD2) small molecule antagonists, cell-based qHTS assay (AID 1963595; active = well fitted inhibition curve with a large enough effect in the signal ratio in the repeat runs, with a control signal flat; the % refers to the signal ratio)
# In short: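 Human DRD2 antagonist qHTS measuring cAMP by HTRF. The cells are exposed to compound for 10 min, then to NKH477 (200 nM) and quinpirole (12 nM) for 30 min at RT, with Ro20-1724 (0.1 mM) present throughout.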
# [20] = Nuclear factor erythroid 2-related factor 2/antioxidant responsive element (Nrf2/ARE) small molecule agonists: qHTS cell viability counter screen in human keratinocytes (AID 1919968; active = well fitted curve in the direction sought with a large enough effect in the repeat runs; an effect the other way counts as inactive or inconclusive; note: nearly all actives have a fitted effect of over 55% in size)
# In short: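 Viability counter-screen: KeratinoSens reporter cells, DMSO-delivered compounds, 23 h at 37 C, CellTiter-Fluor fluorescence.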
Structure (SMILES),Potency [1],Potency [2],Potency [3],Potency [4],Potency [5],Potency [6],Potency [7],Potency [8],Potency [9],Potency [10],Potency [11],Potency [12],Potency [13],Potency [14],Potency [15],Potency [16],Potency [17],Potency [18],Potency [19],Potency [20]
CN(C)c1ccc(SC#N)cc1,inactive,inactive,inactive,inactive,inactive,inactive,inactive,inactive,inactive,inactive,inactive,inactive,inactive,inactive,inactive,inactive,inactive,inactive,inactive,–
CCCCC/C(=C\c1ccccc1)CO,inactive,inactive,inactive,inactive,inactive,inactive,inactive,inactive,inactive,inactive,54300 nM (active),inactive,inactive,–,inactive,inactive,–,inactive,inactive,–
C/C(=C\c1ccc(C(=O)O)cc1)c1ccc2c(c1)C(C)(C)CCC2(C)C,–,–,inactive,inactive,–,inactive,inactive,inactive,inactive,inactive,inactive,inactive,inactive,inactive,inactive,inactive,–,inactive,inactive,inactive
NC(=S)NC(N)=S,inactive,inactive,inactive,inactive,inactive,inactive,inactive,inactive,inactive,inactive,inactive,inactive,inactive,inactive,inactive,inactive,inactive,inactive,inactive,–
Cc1cccc2c1cc1ccc3cccc4ccc2c1c34,–,–,–,–,–,inactive,inactive,inactive,–,inactive,inactive,inactive,–,–,–,inactive,inactive,inactive,inactive,inactive
CC1=NN(c2cc(S(=O)(=O)O)ccc2Cl)C(=O)C1N=Nc1ccccc1 (stereo not drawn),inactive,inactive,inactive,inactive,inactive,inactive,inactive,inactive,inactive,inactive,inactive,inactive,inactive,inactive,inactive,inactive,inactive,inactive,inactive,–
C=CC[N+]1([C@H]2C[C@H]3[C@@H]4CC[C@H]5C[C@H](OC(C)=O)[C@@H](N6CCCCC6)C[C@]5(C)[C@H]4CC[C@]3(C)[C@H]2OC(=O)CC)CCCCC1,inactive,inactive,inactive,inactive,inactive,inactive,inactive,inactive,inactive,–,inactive,inactive,inactive,inactive,inactive,inactive,inactive,inactive,inactive,–
Cc1oc2c(NC(=O)c3c(Cl)cccc3Cl)cccc2c1C(C)(C)O,inactive,inactive,inactive,inactive,inactive,inactive,inactive,inactive,inactive,inactive,inactive,inactive,inactive,–,inactive,inactive,–,inactive,inactive,–
COc1ccccc1OCCNCC(O)COc1cccc2[nH]c3ccccc3c12 (stereo not drawn),inactive,inactive,inactive,inactive,inactive,inactive,inactive,inactive,inactive,–,–,–,–,–,inactive,–,–,–,–,–
C[C@]12CC[C@@H]3c4ccc(O)cc4CC[C@H]3[C@@H]1CC[C@@H]2OC(=O)CCC1CCCC1,inactive,inactive,inactive,inactive,inactive,inactive,inactive,inactive,inactive,inactive,inactive,inactive,–,inactive,inactive,inactive,inactive,inactive,inactive,–
Cc1c(C(=O)O)c(O)cc2c1C(=O)c1c(O)c([C@@H]3O[C@H](CO)[C@@H](O)[C@H](O)[C@H]3O)c(O)c(O)c1C2=O,inactive,inactive,inactive,inactive,inactive,inactive,inactive,inactive,inactive,–,inactive,inactive,inactive,inactive,inactive,–,–,–,–,–
CCCCOC(=O)c1ccccc1C(=O)OCC(CC)CCCC (stereo not drawn),inactive,inactive,inactive,inactive,inactive,inactive,inactive,inactive,inactive,inactive,inactive,–,inactive,inactive,inactive,inactive,–,inactive,inactive,–
C(=C(c1ccccc1)c1ccccc1)c1ccccc1,inactive,inactive,inactive,inactive,inactive,inactive,inactive,inactive,–,inactive,inactive,inactive,inactive,inactive,inactive,inactive,–,inactive,inactive,–
CCCCC/C=C\C=C\C(=O)OCC,inactive,inactive,inactive,inactive,inactive,inactive,inactive,inactive,inactive,–,–,inactive,–,–,–,inactive,inactive,inactive,inactive,–
C=CCN1C[C@H](C(=O)N(CCCN(C)C)C(=O)NCC)C[C@@H]2c3cccc4[nH]cc(c34)C[C@H]21,inactive,inactive,inactive,inactive,inactive,inactive,inactive,inactive,inactive,0.6 nM (active),1.9 nM (active),inactive,inactive,inactive,–,inactive,inactive,–,inactive,–
